Assay results reported in ChEMBL document CHEMBL3988442, “University of Dundee, Small-Polar-MMV Screening Library” (2021).
Among all 48,000 compounds or so, about 13,000 (27%) showed an effect of 50% or more. This is one part of the list.

Tested on: Wolbachia pipientis
Test: Anti-Wolbachia Cell-Based Screen
Assay type: functional
Design: scale not given: in the data most compounds retested in dose-response had high values
Details: 5 µM

Structure (SMILES)	Percent Effect
CN(C)CCN1CCOCC2(CCN(Cc3ccc[nH]3)CC2)C1.O=C(O)C(F)(F)F.O=C(O)C(F)(F)F.O=C(O)C(F)(F)F	-10.04%
Cc1cc(CN2CCN(CC3CC3)[C@@H]3CS(=O)(=O)C[C@@H]32)cc(C)c1O	22.76%
Cc1n[nH]c(CN2CCN(C(=O)C3CCC3)[C@@H]3CS(=O)(=O)C[C@@H]32)n1	-3.785%
Cc1cc(-c2nn(C)c(Cl)c2CN2CCOCC2CC(=O)O)no1 (stereo unspecified)	1.04%
CCOCC1c2c(cnn2C)CCN1C(=O)c1ccncn1.O=C(O)C(F)(F)F (stereo unspecified)	-13.88%
O=C(NCC(Cc1cccc(F)c1)N1CCCC1=O)c1ccccc1 (stereo unspecified)	-3.129%
CCN1CCN(C(=O)c2[nH]c3ccccc3c2Cl)[C@H]2CS(=O)(=O)C[C@H]21	2.793%
Cn1cnc2cc(C(=O)N3CCN(CCO)[C@@H]4CS(=O)(=O)C[C@@H]43)ccc21	-4.245%
Cc1ccc(N2CCCN(C(=O)c3cccc4c3ccn4C)CC2)nn1	-26.18%
COCCn1ccc(=O)c(OCC(=O)Nc2ccccc2)c1C	9.271%
Cc1cccc(C(C(=O)NCc2csc(-c3ncccn3)n2)N(C)C)c1 (stereo unspecified)	2.9%
CN(C)c1cc(C(=O)N2CCCCC2Cn2cccn2)ccn1 (stereo unspecified)	105%
O=C(c1cc(F)ccc1F)C1CCN(C(=O)c2ccc(=O)[nH]n2)CC1	6.401%
Cn1cc(C(=O)N[C@@H]2CN(Cc3ccc(F)cc3)[C@@H]3CCCO[C@@H]32)cn1.O=C(O)C(F)(F)F	-4.433%
COc1ccccc1-n1cc(C(=O)NCCn2nc(C)nc2C)cn1	116.2%
COC(=O)C1CN(CC(=O)Nc2cc(F)ccc2F)c2ccccc21 (stereo unspecified)	6.543%
O=C(CCC1CCN(Cc2ccncc2)CC1)Nc1ccccc1Cl	-2.559%
CN(C)CCOCc1nnc2n1CCN(Cc1cccs1)CC2.O=C(O)C(F)(F)F.O=C(O)C(F)(F)F	101.6%
CC(=O)c1ccccc1-c1cc(C(=O)O)cc(S(=O)(=O)NC(C)C)c1	0.5422%
CCn1ccnc1CN1CCN(CC(O)c2cccc(F)c2)CC1 (stereo unspecified)	152.7%
CCNC(c1cccnc1)c1cc(C)cc(C)c1 (stereo unspecified)	1.12%
O=S(=O)(Cc1ccccc1)NCCNc1ccc(-n2cccc2)nn1	11.81%

Structure (SMILES)	Percent Effect
CC(=O)N1CCC(C(=O)NCCN2CCCC(C)C2)CC1 (stereo unspecified)	4.421%
CC1CN(C(=O)CN(Cc2ccco2)Cc2cccs2)CCO1 (stereo unspecified)	127.8%
Cl.FC(F)CNc1cnc(C2CCCN2)cn1 (stereo unspecified)	111.3%
COc1cccc(S(=O)(=O)N2C[C@@H](O)[C@H](N(C)C)C2)c1	179.9%
CCOc1ccccc1C(=O)N1CCCC(O)(CN(C)C)C1 (stereo unspecified)	8.806%
Cn1ccnc1-c1ccc(NCCC2COc3ccccc3O2)nn1 (stereo unspecified)	7.675%
CN1CCN([C@@H]2CN(C(=O)CCOc3ccccc3)C[C@H]2O)CC1	98.51%
COc1cc(CN2CCCC[C@]3(C)NC(=O)CC[C@H]23)ccc1F	73.04%
O=C(O)C(F)(F)F.O=C(O)C(F)(F)F.c1cc(C2CC2)n2cnc(C3CN(Cc4ccncc4)CCO3)c2c1 (stereo unspecified)	5.365%
Cc1ccc(C(=O)N2CCOC(c3nc(C(C)(C)C)n[nH]3)C2)c(=O)[nH]1 (stereo unspecified)	-10.02%
O=c1c2cccnc2cnn1CC(O)c1cccc(C(F)(F)F)c1 (stereo unspecified)	6.556%
COc1cccc(CCNC(=O)c2ccc(=O)n(C)c2)c1	11.31%
Cc1cc(F)ccc1C(=O)N1CCN(C)C2(CCC(=O)N(C)CC2)C1 (stereo unspecified)	91.8%
Cc1nc(CN(C)C2CCCN(c3ccccc3)C2)no1 (stereo unspecified)	85.51%
Cn1cccc(NC(=O)NCCOCc2ccccc2)c1=O	-14.44%
O=C(O)c1cccc(CN2CCCC(Cc3ccn[nH]3)C2)c1 (stereo unspecified)	127.8%
COC(=O)NCCCC(=O)NC1(c2cccc(Cl)c2)CC1	-10.63%
CN(CC(=O)N1CC(Oc2ccccc2Cl)C1)Cc1ccncc1	-2.119%
CC(C)NC(=O)c1cnc(Sc2nccn2C)c(Cl)c1	7.154%
CCn1nc(CC(C)C)cc1C(=O)N1CCN([C@H]2CCCC[C@@H]2O)CC1	0.6704%
O=C(CCSc1ccccc1F)NS(=O)(=O)c1ccc2c(c1)OCCO2	-3.97%
Cn1cc(C2CCCN2Cc2csc(-c3ccsc3)n2)cn1 (stereo unspecified)	2.773%

Structure (SMILES)	Percent Effect
Cn1ccnc1CNc1ccc(F)c(N2CCCS2(=O)=O)c1	0.7519%
Cc1ccc(CN2CCCC(c3nnc(CN4CCCCC4)n3C)C2)s1 (stereo unspecified)	9.152%
O=c1[nH]nc2n1CCN(S(=O)(=O)c1ccccc1Cl)C2	-39.65%
Cc1ccc(CC(=O)N(C)CC2(O)CCN(c3ccccn3)C2)s1 (stereo unspecified)	-7.019%
CC(C)c1noc(CN2CCOCC2C)n1 (stereo unspecified)	107.7%
Cc1ccc(C2CSCCN2CCS(C)(=O)=O)cc1 (stereo unspecified)	-9.324%
COCCN(CCN(C)C)C(=O)NC1CCc2ccccc2C1 (stereo unspecified)	-2.569%
O=C(CS(=O)(=O)C1CCCC1)NC(c1ccc(F)cc1)C1CC1 (stereo unspecified)	106.7%
O=C(c1c2c(N3CCCC3)ncnc2n2ccccc12)N1CCOCC1	-6.579%
O=C(O)C(F)(F)F.O=C(O)C(F)(F)F.c1cncc(C2COC3(CCN(Cc4ccsc4)CC3)C2)c1 (stereo unspecified)	104.8%
CCCc1nc(N(C)CCc2noc(C(C)C)n2)c2cnn(C)c2n1	13.53%
COc1ccnc(N2CCN(C(=O)Cc3ccc(C)s3)CC2)n1	0.2283%
COC[C@@]12CCO[C@@H]1CCN(Cc1sccc1C)C2.O=C(O)C(F)(F)F	9.781%
CC(C)OCc1ncn2c1CN(Cc1nccs1)CCC2.O=C(O)C(F)(F)F	19.89%
Cc1cccc(NC(=O)[C@@H]2CCCN2CC(=O)N2CCCCCC2)n1	2.208%
Cc1cnn(CCCn2c(C)cc(C(F)(F)F)cc2=O)c1	-18.2%
CCN1CCC2(C1)CN(S(=O)(=O)c1cn(C)cn1)C2.O=C(O)C(F)(F)F.O=C(O)C(F)(F)F	110.7%
Cc1cc(C(=O)Nc2cc(C3CC3)n[nH]2)c2c(C)nn(C)c2n1	94.33%
CCCc1cncnc1N1CCC(NCc2cc3ccccc3[nH]2)CC1	-18.7%
CCOCC(=O)N1CCC(C2CCN(Cc3ccc(Cl)cc3)C2)CC1 (stereo unspecified)	-8.468%
N[C@@H]1CC[C@@H](Nc2nccc(CCC(F)(F)F)n2)C1	-1.257%
COC(=O)c1ccc(S(=O)(=O)N(C)CC(N)=O)c(Cl)c1	-3.285%
